The results in this text go back to PubChem BioAssay (NCI).

Compounds without any hit were thinned out: in the full panel of roughly 83,000, 20% have a hit.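 Treatment: one concentration, 48 hours, 96-well format. Scoring: percent growth, with anything below 10 considered active.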 Values without a mark were called inactive. Activity calls are given as the source filed them.

Test systems include DU-145 prostate; K-562 leukemia; MALME-3M melanoma; MDA-MB-231 breast; RXF 393 renal; SF-268 CNS; SF-295 CNS; SF-539 CNS; UACC-257 melanoma; M14 melanoma; HCT-15 colon; HT29 colon; SNB-75 CNS; SNB-19 CNS; U251 CNS; PC-3 prostate; SK-MEL-5 melanoma; UACC-62 melanoma; LOX IMVI melanoma; SK-MEL-28 melanoma.
What all share (assay): NCI-60 one-dose screen, 48 h (100 = growth as untreated, 0 = no growth, -100 = all killed)
Holding throughout (conditions): 10 µM unless noted

Regarding `CCNC(=O)Oc1ccc(/C(=C(/C)Cc2ccc(OC)cc2)c2ccc(OCCN3CCCCC3)cc2)cc1`, the growth is 83.5% in the assay on DU-145 prostate; 0.352% (active) in the assay on K-562 leukemia; 68.1% in the assay with MALME-3M melanoma; 78.4% with MDA-MB-231 breast; 61.6% in the assay with RXF 393 renal; 70% in the assay on SF-268 CNS. The growth in the assay with SF-295 CNS was 82.6%; in the assay with SF-539 CNS, 82.9%; in the assay with UACC-257 melanoma, 95.3%; in the assay on M14 melanoma it was -14.2% (active); in the assay on HCT-15 colon, 38.9%; with HT29 colon, 1.16% (active). In addition, the growth in the assay on SNB-75 CNS is 69%; with SNB-19 CNS, 76%; in the assay on U251 CNS, 47.5%; in the assay on PC-3 prostate, 55.6%; in the assay on SK-MEL-5 melanoma, 46.2%; in the assay on UACC-62 melanoma it was 58.4%. In addition, the values for the growth in the assay on LOX IMVI melanoma and with SK-MEL-28 melanoma were 60.9% and 67.6%, respectively.

For `Oc1ccc(/C=C/c2ccc(O)cc2)cc1`, the growth with DU-145 prostate is 56.9%; in the assay on K-562 leukemia, 69.5%; with MALME-3M melanoma it was 58.9%; in the assay with MDA-MB-231 breast it was 80.1%; in the assay with RXF 393 renal, 62.8%; in the assay with SF-268 CNS it was 42.7%. In addition, the growth in the assay with SF-295 CNS was 88.1%; with SF-539 CNS, -11.4% (active); with UACC-257 melanoma it was 72.3%; in the assay with M14 melanoma, 65%; in the assay with HCT-15 colon, 33.3%; in the assay with HT29 colon it was 101%. For the same compound, the growth was 46.9% in the assay with SNB-75 CNS; 89.2% in the assay with SNB-19 CNS; 39.1% in the assay with U251 CNS; 55.3% in the assay with PC-3 prostate; 52% with SK-MEL-5 melanoma; 37.4% with UACC-62 melanoma. For the same compound, the growth is 44.4% in the assay on LOX IMVI melanoma and 76.9% with SK-MEL-28 melanoma.

As to `COc1ccc(N2CCN(C(=O)c3sc4nc(C)c(Br)c(C)c4c3N)CC2)cc1`, the growth with DU-145 prostate was 104%; with K-562 leukemia, 97.3%; with MALME-3M melanoma, -12.3% (active); with MDA-MB-231 breast it was 84.2%; in the assay with RXF 393 renal, 116%; in the assay on SF-268 CNS, 89.1%. Besides, the growth in the assay on SF-295 CNS was 95.6%; in the assay on SF-539 CNS, 91.8%; in the assay with UACC-257 melanoma, 99.7%; with M14 melanoma, 99.3%; with HCT-15 colon it was 102%; in the assay with HT29 colon it was 102%. In addition, the growth in the assay on SNB-75 CNS is 76.6%; in the assay on SNB-19 CNS it was 98.9%; with U251 CNS it was 87.4%; in the assay on PC-3 prostate, 81.9%; in the assay with SK-MEL-5 melanoma it was 93.4%; in the assay on UACC-62 melanoma, 89.2%. Besides, the growth in the assay on LOX IMVI melanoma is 93%; with SK-MEL-28 melanoma, 104%.

Turning to `Nc1[nH]c(=S)nc2oc(-c3ccccc3)c(-c3ccccc3)c12`, the growth in the assay on DU-145 prostate is 106%; in the assay on K-562 leukemia it was 95.2%; with MALME-3M melanoma it was 108%; in the assay on MDA-MB-231 breast, 103%; in the assay on RXF 393 renal it was 93%; in the assay with SF-268 CNS it was 95.9%. Also, the growth in the assay with SF-295 CNS was 96.1%; with SF-539 CNS, 98.6%; with UACC-257 melanoma, 102%; in the assay on M14 melanoma, 106%; in the assay with HCT-15 colon, 97.3%; with HT29 colon, 101%. Also, the growth in the assay with SNB-75 CNS was 90.3%; in the assay with SNB-19 CNS it was 98%; in the assay on U251 CNS it was 103%; with PC-3 prostate, 97.4%; in the assay on SK-MEL-5 melanoma, 102%; with UACC-62 melanoma, 91.5%. Moreover, the figures for the growth with LOX IMVI melanoma and in the assay with SK-MEL-28 melanoma were 98% and 101%, respectively.

With `Cc1ccc(S(=O)(=O)N2CCC(=O)c3ccccc32)cc1`, the growth was 62% in the assay with DU-145 prostate; 40.2% with K-562 leukemia; 84.9% in the assay with MALME-3M melanoma; 72.9% with MDA-MB-231 breast; 61% with RXF 393 renal; 80.2% with SF-268 CNS. Also, the growth in the assay on SF-295 CNS is 86.6%; in the assay on SF-539 CNS it was 55.1%; in the assay with UACC-257 melanoma, 77.8%; in the assay on M14 melanoma, 62%; in the assay with HCT-15 colon, 42.9%; in the assay with HT29 colon, 68.4%. Moreover, the growth was 42.8% with SNB-75 CNS; 69.4% in the assay with SNB-19 CNS; 49.4% with U251 CNS; 74.8% with PC-3 prostate; 63.3% in the assay on SK-MEL-5 melanoma; 67.7% with UACC-62 melanoma. Further, the growth in the assay with LOX IMVI melanoma is 76.4%; with SK-MEL-28 melanoma it was 80.3%.

For the compound `COc1ccc2cc(-c3ccnc4c(N=Nc5ccc(Cl)cc5)c(N)nn34)ccc2c1`, the growth in the assay with DU-145 prostate was 105%; with K-562 leukemia it was 86.5%; in the assay on MALME-3M melanoma, 97.8%; in the assay with MDA-MB-231 breast, 101%; with RXF 393 renal, 115%; in the assay with SF-268 CNS, 101%. In addition, the growth with SF-295 CNS was 102%; in the assay with SF-539 CNS it was 103%; with UACC-257 melanoma, 84.2%; in the assay with M14 melanoma, 92.8%; with HCT-15 colon, 112%; in the assay with HT29 colon it was 103%. Also, the growth in the assay with SNB-75 CNS was 79.4%; with SNB-19 CNS, 92.4%; in the assay with U251 CNS, 93.4%; with PC-3 prostate it was 89%; in the assay with SK-MEL-5 melanoma, 97.5%; in the assay on UACC-62 melanoma, 91.8%. The growth in the assay with SK-MEL-28 melanoma was 99.2%.

As to `CO[C@H]1CC(=O)n2c3ccccc3c3c4c(c5c6ccccc6n1c5c32)C(=O)NC4=O`, the growth with DU-145 prostate was 42.3%; in the assay with K-562 leukemia it was 76.3%; in the assay on MALME-3M melanoma, 50.2%; in the assay on MDA-MB-231 breast it was 71.4%; in the assay with RXF 393 renal, 62.4%; in the assay on SF-268 CNS it was 68.9%. Further, the growth with SF-295 CNS is 11.3%; in the assay with SF-539 CNS, 57%; with UACC-257 melanoma, 73.5%; with M14 melanoma, 62.2%; in the assay on HCT-15 colon, 62.4%; in the assay on HT29 colon, 26.3%. The growth in the assay on SNB-75 CNS is 4.5% (active); with SNB-19 CNS, 98.4%; in the assay with U251 CNS it was 46.8%; in the assay with PC-3 prostate it was 54.6%; in the assay on SK-MEL-5 melanoma, 60.7%; in the assay on UACC-62 melanoma it was 44.9%. The growth with LOX IMVI melanoma is 63.8%; in the assay on SK-MEL-28 melanoma it was 39.9%.

For `O=C1/C(=C/c2ccc(O)c(O)c2)COc2ccc(-c3ccccc3)cc21`, the growth in the assay with DU-145 prostate is 26.5%; in the assay with K-562 leukemia, 15.3%; in the assay on MALME-3M melanoma, 41.2%; in the assay on MDA-MB-231 breast it was 12.9%; with RXF 393 renal, 16.5%; in the assay with SF-268 CNS, 49.4%. Besides, the growth is 42.5% in the assay with SF-295 CNS; 9.83% (active) in the assay with SF-539 CNS; 30.4% in the assay with UACC-257 melanoma; 45.9% with M14 melanoma; -31.2% (active) in the assay with HCT-15 colon; 15% in the assay on HT29 colon. Besides, the growth in the assay on SNB-75 CNS is 21.1%; with SNB-19 CNS, 56.2%; in the assay with U251 CNS it was 22.3%; in the assay on PC-3 prostate, 19.9%; with SK-MEL-5 melanoma, 23.2%; in the assay with UACC-62 melanoma, -13.6% (active). The values for the growth in the assay with LOX IMVI melanoma and with SK-MEL-28 melanoma were 4.79% (active) and -11.5% (active), respectively.
